# An excerpt weighted towards active compounds, which were near 19% of everything screened.
# IL1B secr inh: inhibitors of inflammasome signaling (IL-1 beta secretion); AID 743279; activity change, % at 57.5 µM; 4.7% of 360,000 active; THP-1 LPS/ATP IL-1B secretion, AlphaLISA, 16 h; stronger effect = lower value; in the data active = activity change below about -50%; inconclusive = mostly about -30% to -49%
#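 Secreted IL-1B measured by AlphaLISA bead assay after 16 h compound exposure of THP-1 cells; compounds (final up to 57.5 uM) added 1 h before LPS (250 ng/mL) and ATP (1.25 mM) stimulation; lower signal means less secretion.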
# HT1080-NT tox: kills 2HG-producing HT-1080-NT fibrosarcoma cells; 1.6% of 360,000 active; HT-1080-NT fibrosarcoma viability, CellTiter-Glo ATP luminescence, 48 h; Potency, µM (series often up to 46.1 µM), hits mostly cytotoxic;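 note: NT is the 2HG producing partner of a matched IDH1 knockdown line; nearly all actives have a fitted effect of over 55% in size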
#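 Toxicity toward the 2HG-producing NT line was scored as %Activity, normalised to DMSO and no-cell wells, from CellTiter-Glo luminescence after 48 hours' treatment.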
# DT40 TDP1 CPT: growth inhibition of DT40 Tdp1-/-;hTDP1 cells with camptothecin (screen for TDP1 inhibitors); 12% of 420,000 active; chicken DT40 Tdp1-/-;hTDP1 cells + 20 nM CPT, ATP luminescence, 48 h; AID 686979; Potency, µM (highest dose often 46.2 µM), most hits filed as inhibitors; note: nearly all actives have a fitted effect of over 55% in size
#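 Cell growth measured by CellTiter-Glo luminescence after a minimum 48 h, 37 C compound exposure with 20 nM CPT in Tdp1-knockout DT40 cells stably expressing hTDP1, seeded 400/well; qHTS titration format.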
# TDP1 cell noCPT: qHTS for Inhibitors of human tyrosyl-DNA phosphodiesterase 1 (TDP1): qHTS in cells in absence of CPT; DT40 Tdp1-/- hTDP1 cells, no CPT, ATP luminescence, 48 h; Potency, µM (series often up to 46.2 µM), usual class: inhibitors; 15% of 420,000 active; AID 686978, 2013; note: nearly all actives have a fitted effect of over 55% in size
#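 Luminescent ATP content (CellTiter-Glo) served as the growth readout. Knockout chicken DT40 cells expressing human TDP1 were exposed to compounds without camptothecin for a minimum 48 hr at 37 °C.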
# HT1080 IDH1KD tx: kills HT-1080 cells with IDH1 knockdown; HT-1080 IDH1 knockdown viability, ATP luminescence, 48 h; Potency, µM (highest dose often 46.1 µM), usual class: cytotoxic; 2% of 360,000 active; AID 686971
#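 In this qHTS, HT-1080 cells depleted of IDH1 are exposed for 48 h at 37 °C to compound titrations. Toxicity is scored from CellTiter-Glo luminescence, with DMSO as full viability and medium alone as none.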
# Hits are given with their value; - = inactive; ? = inconclusive; . = no result shown. Unless noted, calls come from the whole dose curve; as a rule, active = well fitted curve in the direction sought with a large enough effect; inconclusive = small, poorly fitted or top-dose-only effect, or another doubt; inactive = no such curve, though single readings can be large; an effect the other way counts as inactive or inconclusive.
SMILES,IL1B secr inh,HT1080-NT tox,DT40 TDP1 CPT,TDP1 cell noCPT,HT1080 IDH1KD tx
COc1ccc(NC(=O)c2cc3c(-c4ccccc4F)nn(C)c3s2)c(OC)c1,.,.,10µM,10µM,.
Cc1cc(C)cc(-n2ncc3c2CCCC3NC(=O)c2cc(C)n(C)n2)c1 (centres undefined),-,-,?,?,-
CN1C(=O)Cc2cc(S(=O)(=O)CCC(=O)N3CCN(c4cccc(Cl)c4)CC3)ccc21,.,.,20.6µM,8.2µM,.
N#C/C(=C(/O)CN1CCOCC1)c1nc(-c2ccccc2)cs1,-,-,?,-,-
COc1ccc(C(CNC(=O)CNC(=O)c2cccc(C)c2)N2CCCCC2)cc1 (centres undefined),-,-,-,-,-
Cc1noc(-c2ccc(N3CCCCC3)c([N+](=O)[O-])c2)n1,.,.,?,-,.
CCOC(=O)c1c(-c2ccccc2)oc2ccc(O)cc12,-,-,?,?,-
Cc1ccc(C)c(Cn2c3ccccc3c3cnn(CC(=O)N4CCCCC4)c(=O)c32)c1,.,.,?,-,.
Cc1cccc(-n2nnc(C(=O)NC3CCCc4ccccc43)c2N)c1 (centres undefined),-,-,?,18.4µM,?
Cc1cccc(OCC(=O)N(Cc2ccc(N(C)C)cc2)C2CCS(=O)(=O)C2)c1 (centres undefined),-50,-,-,-,-
Cc1cccc(-c2noc(CCC(=O)Nc3ccc(C(N)=O)cc3)n2)c1,-,-,-,-,-
CN1c2ccccc2N(C)C1(C)c1cccc2ccccc12,-,-,5.8µM,3.26µM,-
CC(C)(C)c1ccccc1OCCOCCNCc1ccccc1,-57.4,-,16.4µM,13µM,?
O=C(NC(c1ccccc1)c1ccccc1)c1ccc(Br)o1,-,-,?,?,-
Cc1cc(C)cc(NC(=O)CSc2nc(=O)n3cc(C)ccc3n2)c1,-,-,-,-,-
COc1cccc(CNC(=O)C(C)n2ccc3cc(S(=O)(=O)N4CCCC4)ccc32)c1 (centres undefined),-,-,?,-,-
CCN(CC(=O)Nc1cccc(OC)c1)CC(=O)Nc1ccccc1C,-,-,-,-,-
Clc1cccc(N/N=C/c2ccc(N3CCOCC3)s2)c1,-,-,-,-,-
CCCCCN1C2=NCCN2c2ccccc21,-,-,29.1µM,16.4µM,-
Cn1/c(=N/NC(=O)c2ccccc2F)sc2ccccc21,-,-,-,-,-
CC(C(=O)N1CCN(C(=O)c2ccco2)CC1)N1C(=O)NC2(CCCCC2C)C1=O (centres undefined),-,-,-,-,-
COc1cc2c(cc1OC)CN(C(=O)c1ccc(S(=O)(=O)N(C)c3ccccc3)cc1)CC2,-,?,?,15µM,-
O=C(Cc1c(F)cccc1Cl)NNC(=S)Nc1ccc(S(=O)(=O)Nc2ncccn2)cc1,-,-,-,-,-
OC[C@H]1O[C@H](c2nc(-c3nc(-c4cccc(-n5cccc5)c4)no3)cs2)C[C@@H]1O,-,-,?,?,?
COc1cc2c(cc1OC)C(COc1ccc3c(C)cc(=O)oc3c1)N(C(=O)c1cccc(C)c1)CC2 (centres undefined),.,.,?,6.5µM,.
SMILES,IL1B secr inh,HT1080-NT tox,DT40 TDP1 CPT,TDP1 cell noCPT,HT1080 IDH1KD tx
CCOc1ccccc1C(=O)N1CCc2cc(OC)c(OC)cc2C1COc1ccc2c(C)cc(=O)oc2c1 (centres undefined),.,.,?,9.2µM,.
COc1cccc(-c2nc(CS(=O)(=O)CC(=O)NCc3ccccc3OC)c(C)o2)c1,-,-,?,18.4µM,-
CCOC(=O)c1ccc(-c2c(-c3ccc4c(c3)OCO4)noc2C)cc1F,-,-,15.8µM,?,-
O=C(CNc1cccc(Br)c1)Nc1ccc(S(=O)(=O)N2CCCCC2)cc1,-,?,21µM,?,?
Clc1ccc(CSc2nnc(NC3=NCCCCC3)s2)cc1,-,-,?,10µM,-
CN(C)c1nc(NCc2ccccc2)nc(N/N=C/c2ccc3c(c2)OCO3)n1,-,-,?,16.4µM,-
CCOc1cccc(C(=O)Nc2cccc(-c3nnc(-c4ccccc4)o3)c2)c1,-72.9,-,14.6µM,18.4µM,-
CCOc1ccccc1NC(=O)C1CCCN1S(=O)(=O)c1ccccc1C(F)(F)F (centres undefined),-,-,21µM,21µM,-
Cn1c(=O)c(=O)n(C)c2cc(N3CCCC3)c(NC(=O)c3ccccc3Cl)cc21,.,.,-,?,.
CC(C)Oc1ccc(C(=O)OCC(=O)N2CCCc3ccccc32)cc1,-,-,-,-,-
CN(Cc1ccccc1)C(=O)[C@@H]1CCCN1C(=O)[C@@H]1CCCN1C(=O)c1cccs1,-,-,-,-,-
O=C(COc1ccccc1C(=O)NCC1CCCO1)Nc1ccc(Br)cc1 (centres undefined),-,-,?,-,-
CN(C)Cc1c(C(=O)N/N=C/C2CC=CCC2)nnn1-c1nonc1N (centres undefined),-,-,-,-,-
COc1ccc(-c2cn3c(n2)sc2cc(C(=O)Nc4ccc(C)c(Cl)c4)ccc23)cc1,.,.,-,-,.
O=C(CCc1ccc(CCC(=O)c2cccs2)s1)c1cccs1,-,-,?,-,-
COc1ccc(NC(=O)Nc2cccc([N+](=O)[O-])c2)cc1Cl,-83.5,-,18.4µM,9.2µM,-
CCc1ccccc1NC(=O)CN(c1ccccc1)S(=O)(=O)c1ccsc1C(=O)OC,.,.,16.4µM,18.4µM,.
COc1cccc(C(=O)Nc2ccc(-c3nnc(-c4ccco4)o3)cc2)c1,-,-,?,10.3µM,?
CCOC(=O)C[C@H]1c2cc(F)ccc2S(=O)(=O)N1Cc1cc(OC)c(OC)c(OC)c1,.,.,10µM,11µM,.
COc1ccc(/C=C/c2c([N+](=O)[O-])c(=O)n(C)c(=O)n2C)cc1OC,-,-,-,-,-
CCOc1ccc(NC(=O)C2CCN(c3nc4ccccc4[nH]3)CC2)cc1,.,.,?,23.1µM,.

# Screening data deposited in PubChem BioAssay by National Center for Advancing Translational Sciences (NCATS).
